Laboratory results from PubChem BioAssay (NCATS).
“And” between values parts separate entries of the source, which are not always exact repeats. Equal values may be shown once. Results filed as inconclusive are left out. Where a call stands in place of a potency, no number is given. The source made the active and inactive calls. Unless noted, calls follow the shape of the dose curve; as a rule, active = well fitted inhibition curve with a large enough effect; inconclusive = small, poorly fitted or top-dose-only effect; inactive = flat fitted curve, though single readings scatter.

Experiments:
[1] = molecular target: Ubiquitin carboxyl-terminal hydrolase 1 (Homo sapiens) (UniProt O94782); experiment: Inhibitors of USP1/UAF1: Pilot qHTS (AID 504865); also: nearly all actives have a fitted effect of over 35% in size; also: potency is read from the fitted curve at half-maximal effect
Chain of Ubiquitin carboxyl-terminal hydrolase 1 (Homo sapiens) (O94782 whole entry, looked up): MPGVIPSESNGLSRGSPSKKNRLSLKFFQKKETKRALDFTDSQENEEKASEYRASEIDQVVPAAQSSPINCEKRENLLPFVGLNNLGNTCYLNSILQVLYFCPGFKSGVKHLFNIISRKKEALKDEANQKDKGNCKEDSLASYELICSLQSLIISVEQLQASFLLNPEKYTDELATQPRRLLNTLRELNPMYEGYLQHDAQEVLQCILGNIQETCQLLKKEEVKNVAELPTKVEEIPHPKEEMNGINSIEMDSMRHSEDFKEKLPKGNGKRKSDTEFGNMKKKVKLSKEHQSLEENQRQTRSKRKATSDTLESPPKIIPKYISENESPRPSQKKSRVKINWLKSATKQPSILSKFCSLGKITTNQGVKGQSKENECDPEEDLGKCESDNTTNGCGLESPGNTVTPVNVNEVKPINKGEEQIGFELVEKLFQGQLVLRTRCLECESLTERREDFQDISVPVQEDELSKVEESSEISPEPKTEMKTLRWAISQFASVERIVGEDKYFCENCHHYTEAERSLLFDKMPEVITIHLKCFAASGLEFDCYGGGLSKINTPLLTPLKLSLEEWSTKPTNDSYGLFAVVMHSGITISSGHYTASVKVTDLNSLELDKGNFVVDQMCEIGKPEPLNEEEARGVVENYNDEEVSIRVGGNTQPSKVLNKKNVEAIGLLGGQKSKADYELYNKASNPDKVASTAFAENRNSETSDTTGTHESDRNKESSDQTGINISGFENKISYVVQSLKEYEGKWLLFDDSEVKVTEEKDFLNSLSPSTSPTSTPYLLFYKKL
Outline: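 In 50mM HEPES pH 7.8 containing 0.5mM EDTA, 1mM TCEP, 0.1 mg/ml BSA and 0.01% Tween-20, 1nM USP1/UAF1 is exposed to compound for 15 min, then Ub-Rho (150nM final) is added and fluorescence is read over time.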

[2] = molecular target: Estrogen receptor (Homo sapiens) (UniProt P03372); experiment: qHTS assay for small molecule agonists of estrogen receptor alpha signaling (AID 588514; calls by dose curve; also: nearly all actives have a fitted effect of over 70% in size)
Chain of Estrogen receptor (Homo sapiens) (P03372 whole entry, looked up): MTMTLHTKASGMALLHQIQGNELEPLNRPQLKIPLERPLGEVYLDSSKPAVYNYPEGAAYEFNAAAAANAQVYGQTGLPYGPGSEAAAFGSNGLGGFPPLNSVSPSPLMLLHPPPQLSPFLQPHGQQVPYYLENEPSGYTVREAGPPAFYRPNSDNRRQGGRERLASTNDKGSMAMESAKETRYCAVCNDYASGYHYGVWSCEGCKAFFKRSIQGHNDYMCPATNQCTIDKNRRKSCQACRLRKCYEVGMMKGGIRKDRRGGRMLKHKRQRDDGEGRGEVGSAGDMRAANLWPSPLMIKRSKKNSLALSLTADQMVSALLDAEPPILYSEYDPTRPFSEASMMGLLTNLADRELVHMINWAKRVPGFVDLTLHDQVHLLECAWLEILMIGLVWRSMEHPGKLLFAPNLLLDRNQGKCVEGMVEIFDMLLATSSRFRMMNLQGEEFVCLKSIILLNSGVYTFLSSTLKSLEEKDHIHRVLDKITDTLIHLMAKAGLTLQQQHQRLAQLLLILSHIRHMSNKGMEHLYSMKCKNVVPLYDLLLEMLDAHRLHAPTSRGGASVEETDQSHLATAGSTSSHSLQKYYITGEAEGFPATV
Outline: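 EC50 and efficacy came from Hill fits of beta-lactamase reporter signal (CCF4 dye, 2 h at room temperature) scaled between DMSO and 20 nM 17-beta-estradiol. Agonist mode: HEK293 ER-alpha-UAS-bla cells in charcoal/dextran-stripped serum medium, 18 h compound exposure at 37 C.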

[3] = qHTS assay for small molecule antagonists of peroxisome proliferator-activated receptor delta signaling (AID 588535; active = well fitted inhibition curve with a large enough effect in the signal ratio, with a control signal flat, not every such curve was filed as active; the % refers to the signal ratio; also: potency is read from the fitted curve at half-maximal effect;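 as to max response: cells co-treated with a PPAR-delta agonist as stimulator during compound exposure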); details: HEK293T PPARd-UAS-bla, beta-lactamase FRET ratio, 18 h; 460 nm channel
Outline: (§1)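 Fluorescence from CCF4-loaded GeneBLAzer PPAR-delta-UAS-bla HEK293T cells (2 hrs RT loading) quantified reporter inhibition after an 18 hr, 37 C compound exposure across a titration.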

[4] = molecular target: Peroxisome proliferator-activated receptor delta (Homo sapiens) (UniProt Q03181); experiment: as above
Chain of Peroxisome proliferator-activated receptor delta (Homo sapiens) (Q03181 whole entry, looked up): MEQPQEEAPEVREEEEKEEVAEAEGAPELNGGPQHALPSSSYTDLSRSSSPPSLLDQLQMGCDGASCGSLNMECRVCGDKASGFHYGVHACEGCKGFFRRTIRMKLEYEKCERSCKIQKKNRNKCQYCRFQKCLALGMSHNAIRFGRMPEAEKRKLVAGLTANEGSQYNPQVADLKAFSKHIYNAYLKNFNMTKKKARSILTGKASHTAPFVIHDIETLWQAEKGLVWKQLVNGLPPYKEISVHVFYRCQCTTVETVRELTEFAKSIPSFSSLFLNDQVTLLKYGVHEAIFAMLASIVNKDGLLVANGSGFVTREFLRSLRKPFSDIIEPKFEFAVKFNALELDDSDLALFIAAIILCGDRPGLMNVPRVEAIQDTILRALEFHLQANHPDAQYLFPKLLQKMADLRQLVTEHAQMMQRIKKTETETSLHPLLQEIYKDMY
Outline: as §1

[5] = molecular target: Peroxisome proliferator-activated receptor gamma (Homo sapiens) (UniProt P37231); experiment: qHTS assay for small molecule agonists of peroxisome proliferator-activated receptor gamma signaling (AID 588536; active = well fitted curve in the direction sought with a large enough effect in the signal ratio, with a control signal flat, not every such curve was filed as active; the % refers to the signal ratio)
Chain of Peroxisome proliferator-activated receptor gamma (Homo sapiens) (P37231 whole entry, looked up): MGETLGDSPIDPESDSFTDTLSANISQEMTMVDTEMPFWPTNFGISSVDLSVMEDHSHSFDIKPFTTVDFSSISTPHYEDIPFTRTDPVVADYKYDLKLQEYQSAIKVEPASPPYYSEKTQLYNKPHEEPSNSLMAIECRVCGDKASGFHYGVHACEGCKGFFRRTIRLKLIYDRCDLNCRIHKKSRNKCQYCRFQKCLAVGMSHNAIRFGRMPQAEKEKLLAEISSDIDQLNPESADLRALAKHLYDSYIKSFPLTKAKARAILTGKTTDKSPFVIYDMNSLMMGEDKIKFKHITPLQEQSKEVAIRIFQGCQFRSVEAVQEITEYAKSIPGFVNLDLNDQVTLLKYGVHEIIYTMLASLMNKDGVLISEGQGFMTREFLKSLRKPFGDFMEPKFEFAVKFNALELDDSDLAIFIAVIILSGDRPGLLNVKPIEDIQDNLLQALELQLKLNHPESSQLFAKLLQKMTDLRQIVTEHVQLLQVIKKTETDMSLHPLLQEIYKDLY
Outline: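 Compound treatment: 16 h, 37 C, HEK293 GeneBLAzer cells. Detection: CCF4, 2 h RT. Values: Hill-fit EC50, efficacy as % of 2 uM rosiglitazone.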

[6] = molecular target: Peroxisome proliferator-activated receptor gamma (Homo sapiens) (UniProt P37231); experiment: qHTS assay for small molecule antagonists of peroxisome proliferator-activated receptor gamma signaling (AID 588537; active = well fitted inhibition curve with a large enough effect in the signal ratio, with a control signal flat, not every such curve was filed as active; the % refers to the signal ratio;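 also: reporter cells co-stimulated with 50 nM rosiglitazone agonist during compound treatment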)
Outline: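 Fluorescence at 460 and 530 nm (405 nm excitation) reported beta-lactamase cleavage of CCF4 after 2 h room-temperature loading. HEK293 reporter cells in 1% charcoal/dextran-treated FBS had received compound and rosiglitazone for 16 h.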

[7] = molecular target: Vitamin D3 receptor (Homo sapiens) (UniProt P11473); experiment: qHTS assay for small molecule antagonists of vitamin D receptor signaling (AID 588541; calls by dose curve; also: potency is read from the fitted curve at half-maximal effect)
Outline: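 VDR-UAS-bla HEK293T cells in 2% charcoal-stripped FBS were stimulated with 1-alpha,25-dihydroxyvitamin D3 (3 nM final) plus compound for 16 h at 37 C. The beta-lactamase CCF4 readout was normalized to 50 nM agonist and DMSO, and Hill fits gave IC50.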

[8] = molecular target: Glucocorticoid receptor (Homo sapiens) (UniProt P04150); experiment: qHTS assay for small molecule antagonists of glucocorticoid receptor signaling (AID 588533; active = well fitted inhibition curve with a large enough effect in the signal ratio, with a control signal flat, not every such curve was filed as active; the % refers to the signal ratio)
Chain of Glucocorticoid receptor (Homo sapiens) (P04150 whole entry, looked up): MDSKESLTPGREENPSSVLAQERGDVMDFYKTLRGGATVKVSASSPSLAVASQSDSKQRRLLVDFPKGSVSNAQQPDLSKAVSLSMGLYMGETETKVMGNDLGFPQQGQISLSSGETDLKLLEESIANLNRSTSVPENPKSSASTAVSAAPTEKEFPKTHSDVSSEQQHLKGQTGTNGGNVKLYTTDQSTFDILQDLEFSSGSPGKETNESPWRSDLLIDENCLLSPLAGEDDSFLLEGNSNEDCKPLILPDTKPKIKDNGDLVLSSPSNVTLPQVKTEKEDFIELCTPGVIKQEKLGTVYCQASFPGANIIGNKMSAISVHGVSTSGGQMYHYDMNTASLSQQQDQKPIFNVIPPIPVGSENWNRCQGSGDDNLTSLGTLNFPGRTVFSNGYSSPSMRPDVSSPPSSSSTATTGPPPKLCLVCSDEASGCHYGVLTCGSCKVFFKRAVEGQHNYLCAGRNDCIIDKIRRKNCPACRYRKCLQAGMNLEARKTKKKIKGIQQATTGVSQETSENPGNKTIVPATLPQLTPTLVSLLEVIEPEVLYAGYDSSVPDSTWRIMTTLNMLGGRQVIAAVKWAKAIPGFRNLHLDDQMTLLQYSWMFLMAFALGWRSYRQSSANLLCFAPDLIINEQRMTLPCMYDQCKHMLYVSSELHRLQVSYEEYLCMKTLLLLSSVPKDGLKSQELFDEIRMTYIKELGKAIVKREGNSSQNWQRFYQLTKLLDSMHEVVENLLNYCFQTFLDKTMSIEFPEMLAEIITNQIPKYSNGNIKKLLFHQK
Outline: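 Antagonist-mode qHTS: compound titrations added to GRE-bla HeLa cells, then dexamethasone 2 nM final; 18 h, 37 C. CCF4 FRET fluorescence normalized to dexamethasone and DMSO; IC50 from Hill fit.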

[9] = molecular target: DNA dC->dU-editing enzyme APOBEC-3G (Homo sapiens) (UniProt Q9HC16); experiment: qHTS for inhibitors of Vif-A3G interactions: Validation (AID 588379)
Chain of DNA dC->dU-editing enzyme APOBEC-3G (Homo sapiens) (Q9HC16 whole entry, looked up): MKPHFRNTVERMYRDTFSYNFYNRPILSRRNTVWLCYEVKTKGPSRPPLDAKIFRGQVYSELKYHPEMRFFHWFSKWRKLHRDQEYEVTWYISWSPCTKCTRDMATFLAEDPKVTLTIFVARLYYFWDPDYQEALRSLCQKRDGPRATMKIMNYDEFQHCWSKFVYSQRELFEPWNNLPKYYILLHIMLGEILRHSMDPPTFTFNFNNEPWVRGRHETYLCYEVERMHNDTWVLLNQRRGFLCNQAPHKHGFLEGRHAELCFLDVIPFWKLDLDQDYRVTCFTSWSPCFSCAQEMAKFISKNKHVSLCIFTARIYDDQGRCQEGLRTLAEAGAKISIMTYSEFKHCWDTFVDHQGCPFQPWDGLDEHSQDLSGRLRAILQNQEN
Outline: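 Yellow fluorescence (Ex 488, Em 500-530) of Vif-coexpressing HeLa A3G-eYFP cells, scanned by Acumen cytometer, reports blocked A3G degradation. Cells plated at 700/well overnight at 37 deg C before compound addition, then a further overnight compound incubation at 37 deg C.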

[10] = molecular target: Bile acid receptor (Homo sapiens) (UniProt Q96RI1); experiment: qHTS assay for small molecule antagonists of farnesoid X receptor signaling (AID 588526; calls by dose curve; also: potency is read from the fitted curve at half-maximal effect)
Chain of Bile acid receptor (Homo sapiens) (Q96RI1 whole entry, looked up): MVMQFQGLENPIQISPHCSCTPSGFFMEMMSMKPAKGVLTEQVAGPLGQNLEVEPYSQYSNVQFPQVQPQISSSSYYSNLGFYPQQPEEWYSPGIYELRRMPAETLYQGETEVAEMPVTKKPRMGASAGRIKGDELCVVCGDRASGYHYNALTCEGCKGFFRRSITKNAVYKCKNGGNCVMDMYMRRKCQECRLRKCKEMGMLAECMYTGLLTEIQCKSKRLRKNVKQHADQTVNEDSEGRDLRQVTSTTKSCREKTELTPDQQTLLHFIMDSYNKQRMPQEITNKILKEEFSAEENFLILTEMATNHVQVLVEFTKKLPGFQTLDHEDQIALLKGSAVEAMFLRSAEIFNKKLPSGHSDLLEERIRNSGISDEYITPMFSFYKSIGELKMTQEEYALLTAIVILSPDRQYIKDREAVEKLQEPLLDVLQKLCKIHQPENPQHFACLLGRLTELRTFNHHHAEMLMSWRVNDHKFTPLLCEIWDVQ
Outline: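 Antagonist mode: titrated compounds tested against chenodeoxycholic acid stimulation (normalized to 50 uM CDCA and DMSO) in GeneBLAzer HEK293T cells for 16 h. Beta-lactamase read by CCF4 fluorescence; IC50 from Hill fits.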

[11] = molecular target: Glucocorticoid receptor (Homo sapiens) (UniProt P04150); experiment: qHTS assay for small molecule agonists of glucocorticoid receptor signaling (AID 588532; active = well fitted curve in the direction sought with a large enough effect in the signal ratio, with a control signal flat; the % refers to the signal ratio); details: HeLa MMTV-bla, beta-lactamase ratio, agonist, 18 h; stronger effect = higher value; percent of dexamethasone control, DMSO zero
Outline: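 MMTV-bla HeLa beta-lactamase reporter cells in 1% charcoal/dextran FBS medium, compounds up to 92 uM for 18 h at 37 C, CCF4 readout; normalized to 0.1 uM dexamethasone (100%), EC50 and efficacy from Hill fits.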

[12] = molecular target: Androgen receptor (Homo sapiens) (UniProt P10275); experiment: qHTS assay for small molecule agonists of androgen receptor signaling (AID 588515; active = well fitted curve in the direction sought with a large enough effect in the signal ratio, with a control signal flat; the % refers to the signal ratio); details: AR-UAS-bla HEK293, beta-lactamase ratio, agonist 16 h; stronger effect = higher value
Chain of Androgen receptor (Homo sapiens) (P10275 whole entry, looked up): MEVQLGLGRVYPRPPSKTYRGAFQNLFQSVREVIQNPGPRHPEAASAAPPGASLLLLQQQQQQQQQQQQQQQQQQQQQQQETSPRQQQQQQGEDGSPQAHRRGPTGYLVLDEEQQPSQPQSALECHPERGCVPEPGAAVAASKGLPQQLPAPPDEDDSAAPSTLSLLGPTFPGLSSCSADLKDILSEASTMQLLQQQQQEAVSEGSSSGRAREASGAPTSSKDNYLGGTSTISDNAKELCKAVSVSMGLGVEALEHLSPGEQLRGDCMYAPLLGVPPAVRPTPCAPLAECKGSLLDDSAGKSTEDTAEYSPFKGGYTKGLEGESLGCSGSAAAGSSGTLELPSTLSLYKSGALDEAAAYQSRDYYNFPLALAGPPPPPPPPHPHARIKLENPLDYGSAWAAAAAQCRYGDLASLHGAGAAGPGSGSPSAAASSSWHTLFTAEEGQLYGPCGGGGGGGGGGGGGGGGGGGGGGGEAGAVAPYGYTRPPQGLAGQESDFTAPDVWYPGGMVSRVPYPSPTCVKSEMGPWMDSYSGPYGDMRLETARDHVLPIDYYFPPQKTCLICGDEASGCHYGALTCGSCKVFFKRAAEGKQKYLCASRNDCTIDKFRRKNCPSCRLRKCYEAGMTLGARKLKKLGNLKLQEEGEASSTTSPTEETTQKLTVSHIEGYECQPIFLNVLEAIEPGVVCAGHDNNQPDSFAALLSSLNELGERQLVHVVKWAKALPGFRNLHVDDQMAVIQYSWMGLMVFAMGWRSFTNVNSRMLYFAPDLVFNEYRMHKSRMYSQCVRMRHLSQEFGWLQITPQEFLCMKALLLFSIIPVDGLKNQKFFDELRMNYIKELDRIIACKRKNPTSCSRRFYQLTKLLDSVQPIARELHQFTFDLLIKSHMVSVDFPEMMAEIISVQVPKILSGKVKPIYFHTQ
Outline: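 Stimulation of an AR-responsive β-lactamase reporter in GripTite HEK293 cells was measured after 16 h compound exposure at 37 °C, via CCF4 fluorescence after 2 h RT. EC50 from Hill fits, normalized to R1881 at 30 nM.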

[13] = molecular target: Androgen receptor (Homo sapiens) (UniProt P10275); experiment: qHTS assay for small molecule antagonists of androgen receptor signaling (AID 588516; active = well fitted curve in the direction sought with a large enough effect in the signal ratio, with a control signal flat, not every such curve was filed as active; the % refers to the signal ratio)
Outline: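 Cells were plated and incubated 5 h, compounds added in titration, then R1881 (10 nM final) as agonist. After 16 h at 37 C, CCF4 substrate was loaded for 2 h at room temperature and fluorescence measured.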

C=CCc1ccc(O)c(OC)c1
Potency [1]: inactive
outcome [2]: inactive
max response [3]: 11.6% and 2.37%
Potency [4]: inactive
outcome [5]: inactive
Potency [6]: inactive

Oc1ccc(Cl)cc1Sc1cc(Cl)ccc1O
outcome [5]: inactive
Potency [7]: inactive

C[C@H]1C[C@H]2[C@@H]3CCC4=CC(=O)C=C[C@]4(C)[C@@]3(Cl)[C@@H](O)C[C@]2(C)[C@@]1(O)C(=O)CO
Potency [1]: inactive
outcome [2]: inactive
Potency [8]: inactive
outcome [5]: inactive
Potency [6]: inactive
Potency [7]: inactive

CC(C)(CO)[C@@H](O)C(=O)NCCCO
Potency [1]: inactive
outcome [9]: inactive

CCN1CCC[C@H]1CNC(=O)c1c(OC)ccc(Br)c1OC
Potency [1]: inactive
outcome [9]: inactive

COc1cccc2c1C(=O)c1c(O)c3c(c(O)c1C2=O)C[C@@](O)(C(C)=O)C[C@@H]3O[C@H]1C[C@H](N)[C@H](O)[C@H](C)O1
Potency [1]: 44.7 µM (active) and 39.8 µM (active)
outcome [9]: inactive
Potency [7]: 8.91 µM (active)

CC(O)C(=O)O (centres undefined)
Potency [1]: inactive
outcome [2]: inactive
Potency [10]: inactive
max response [3]: -0.0545%
Potency [4]: inactive
Potency [7]: inactive

CC[N+](CC)(CCNC(=O)C(=O)NCC[N+](CC)(CC)Cc1ccccc1Cl)Cc1ccccc1Cl
Potency [1]: inactive
outcome [9]: inactive

CC/C(=C(/CC)c1ccc(O)cc1)c1ccc(O)cc1
Potency [10]: 44.7 µM (active) and 39.8 µM (active)
activation [11]: -20.1% (inactive)
Potency [7]: inactive

CC(=O)Oc1ccc(C(c2ccc(OC(C)=O)cc2)c2ccccn2)cc1
Potency [1]: inactive
outcome [5]: inactive
Potency [7]: inactive

COc1cccc2c1C(=O)c1c(O)c3c(c(O)c1C2=O)C[C@@](O)(C(=O)CO)C[C@@H]3O[C@H]1C[C@H](N)[C@H](O)[C@H](C)O1
outcome [2]: inactive
max response [3]: -92.6%
Potency [4]: 1.41 µM (active)

CCCCCCc1ccc(O)cc1O
Potency [1]: 44.7 µM (active)
activation [12]: -17.1% (inactive)
outcome [13]: inactive
activation [11]: -1.17% (inactive) and 14.5% (inactive)
Potency [8]: inactive
outcome [5]: inactive
Potency [7]: inactive

CNCC[C@@H](Oc1ccccc1C)c1ccccc1
Potency [1]: inactive
outcome [9]: inactive

CN(C)C(=S)SC(=S)N(C)C
Potency [1]: inactive
Potency [10]: inactive
Potency [8]: inactive
max response [3]: 6.78%
Potency [4]: inactive
outcome [5]: inactive
Potency [6]: inactive
Potency [7]: inactive

Nc1ccc(C(=O)O)cc1
Potency [1]: inactive
outcome [2]: inactive
Potency [10]: inactive
activation [11]: -1.78% (inactive)
Potency [8]: inactive
max response [3]: 41.6%
Potency [4]: inactive
outcome [5]: inactive
Potency [6]: inactive
